According to PubChem BioAssay (NCI):
About 79,000 compounds went through this panel and 15% of them were active in at least one assay; those are over-represented in the sample as a whole. Values without a mark were called inactive. Calls of active or inactive are those of the source. Rule as the data show it: active = growth inhibition above about 70%; inactive = the rest.

Assay: NCI Yeast Anticancer Drug Screen. Data for the mlh1 rad18 strain (AID 175)
Settings: S. cerevisiae mlh1 rad18 strain growth inhibition; at 50.0 µM (retest, dose inferred, filed as 5.0); hits give high values
Outline: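 Steps: expose repair-defective yeast to compound; measure growth; express inhibition against vehicle-treated controls.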

Row | Compound | growth inhibition
1 | Cc1ccc(O)c(C(c2cc(C)ccc2O)c2ccccc2Cl)c1 | 95% (active)
2 | O=c1ssc(=Nc2ccc(Cl)cc2)n1-c1ccc(Cl)cc1 | 99% (active)
3 | CC(=O)OC1CCC2(C)C(CCC3C4=CCC(C5COC(=O)C5)C4(C)CCC32)C1 (stereo unspecified) | 90% (active)
4 | CCN(CC)CCCC(C)Nc1cc(F)cc2cccnc12 (stereo unspecified) | 69%
5 | CC1CN(CCCN2c3ccccc3Sc3ccc(Cl)cc32)C(C)(C)C1 (stereo unspecified) | 99% (active)
6 | O=S(=O)(O)c1ccc2c(c1)C1C(C3C2C2(Cl)C(Cl)=C(Cl)C3(Cl)C2(Cl)Cl)C2(Cl)C(Cl)=C(Cl)C1(Cl)C2(Cl)Cl (stereo unspecified) | 93% (active)
7 | OC(CN1CCC(c2ccccc2)CC1)c1ccc(Br)cc1 (stereo unspecified) | 91% (active)
8 | CCOC(=O)/C(C#N)=C\c1cccc2ccccc12 | 94% (active)
9 | COc1ccc2c(c1)CCC(N1CCCC(O)C1)C2 (stereo unspecified) | 98% (active)
10 | COc1cccc(N2CCN(CC(O)COc3cc4c(c5c3CCCC5)CCCC4)CC2)c1 (stereo unspecified) | 94% (active)
11 | CC(=O)Oc1ccc(Cl)cc1Cc1cc(Cl)ccc1OC(C)=O | 94% (active)
12 | CC(O)c1c2c(cc3c1CC1(C3)Cc3cc4c(c(C(C)O)c3C1)CCC4)CCC2 (stereo unspecified) | 97% (active)
13 | O=c1c2ccccc2nc(-c2ccccc2)n1NC(=S)Nc1ccc(Cl)cc1[N+](=O)[O-] | 10%
14 | O=C(CCCN1CCc2[nH]c3cc(F)ccc3c2C1)c1ccc(F)cc1 | 99% (active)
15 | OC(C(=Nc1ccccc1)c1ccccc1)c1ccccc1 (stereo unspecified) | 99% (active)
16 | N#CC1CCCC(Cc2ccccc2)(c2ccccc2)C1=O (stereo unspecified) | 96% (active)
